PubChem BioAssay (NCATS)
Inconclusive results are not listed. Entries that show only a call come without a potency. Activity calls are given as the source filed them. Calls follow the shape of the dose curve; as a rule, active = well fitted inhibition curve with a large enough effect; inconclusive = small, poorly fitted or top-dose-only effect; inactive = flat fitted curve, though single readings scatter.

The molecules below were run on Zika virus NS2B-NS3 protease (assay: Primary screen GU AMC qHTS for Zika virus inhibitors (AID 1347154; also: nearly all actives have a fitted effect of over 70% in size)). Settings: Zika NS2B-NS3 unlinked protease, AMC fluorogenic substrate; series mostly up to 54.1 µM.
From the text: Avindra Nath, Ph.D., National Institute of Neurological Disorders and Stroke (NINDS), Bethesda, MD
Radhakrishnan Padmanabhan, Ph.D., Georgetown University (GU), Washington D.C.
Zika Virus causes congenital defects, including microcephaly and is associated with Guillain-Barre syndrome, eningoencephalitis and myelitis in infected adult. […] Using a target-based approach, we hope to establish a screening paradigm to uncover novel, cell-active NS2B-NS3 protease (Zika Virus) specific inhibitors from NCATS' collection of small molecules using qHTS.
Early Translation Branch (ETB)
National Center for Advancing Translational Sciences (NCATS), Rockville, MD
National Institute of Health (NIH), Bethesda, Maryland
Padmanabhan lab provided the NS2B hydrophilic domain and NS3 protease domain in a noncovalent complex used for the unlinked assay. Control compound aprotinin is obtained from Thermo Scientific (#78432; Waltham, Massachusetts). NS2B-NS3 AMC substrate (Bz-Nle-Lys-Arg-Arg-AMC; Nle-KRR-AMC) purchased from Bachem (#I-1995; Torrance, CA). Ac-VKTGKR-AMC purchased from Genscript or Bachem, Ac-FAAGKR-AMC purchased from Genscript, Ac-GLVKRR-AMC purchased from Genscript, Ac-LKKR-AMC purchased from Genscript.
GU AMC unlinked NS2B-NS3 protease qHTS protocol
Briefly, 3 microL of Zika virus unlinked NS2B-NS3 protease (25 nM for linked final concentration), in assay buffer (10 mM Tris-HCl pH 8.0 with 0.01% Tween 20) was dispensed into a 1,536-well solid-bottom black plate (Greiner Bio One, Monroe, NC). […] Plates were then read immediately on a ViewLux High-throughput CCD imager (PerkinElmer, Waltham, MA) equipped with standard UV fluorescence optics (340(30) nm excitation, 450(20) nm emission) then incubated (room temperature, protected from light) for 15 minutes (~20% conversion). The change in fluorescence intensity over the 15-minute reaction period was normalized against no-inhibitor and no-enzyme controls and the resulting percent inhibition data were fitted to a 4-parameter Hill equation. Aprotinin was used as the intraplate control.
Potency is read from the fitted curve at half-maximal effect.

**Q.** How did the Potency turn out when Cc1nccc2c1[nH]c1ccccc12 was run?
**A.** Its Potency is 26.7 µM (active).

**Q.** CC(C)[C@]12O[C@@H]1[C@@H]1O[C@]13[C@]1(O[C@H]1C[C@@H]1C4=C(CC[C@@]13C)C(=O)OC4)[C@H]2O was tested. Which Potency did it give?
**A.** The Potency was “inactive”.

**Q.** Oc1ccc2c3c1O[C@H]1c4[nH]c5c(c4C[C@@]4(O)[C@@H](C2)N(CC2CC2)CC[C@]314)C[C@@]1(O)[C@H]2Cc3ccc(O)c4c3[C@@]1(CCN2CC1CC1)[C@H]5O4 was tested. Which Potency did it give?
**A.** Its Potency is “inactive”.

**Q.** Which Potency does the source give for NCCc1c[nH]c2ccc(O)cc12 here?
**A.** Its Potency is “inactive”.

**Q.** With Cc1cc(O)ccc1Cl as the molecule, how does the Potency read?
**A.** The Potency was “inactive”.

**Q.** With COc1ccc(C(c2ccc(OC)cc2)C(Cl)(Cl)Cl)cc1 as the molecule, how does the Potency read?
**A.** Its Potency is “inactive”.

**Q.** CCCCCCCCCC(CC)c1ccc(S(=O)(=O)O)cc1 (stereo not given) was tested. Which Potency did it give?
**A.** The Potency was 11.7 µM (active).

**Q.** For CC(=O)NCCc1c[nH]c2ccccc12, which Potency is on record?
**A.** Its Potency is “inactive”.

**Q.** For C#CCOC(=O)C1=CCCN(C)C1, which Potency is on record?
**A.** The Potency was “inactive”.

**Q.** Which Potency does the source give for COc1ccc2c(c1)CN(C)CC2c1ccc(Cl)c(Cl)c1 (stereo not given) here?
**A.** Its Potency is “inactive”.

**Q.** For O=C1C(I)=CC(=C(c2cc(I)c(O)c(I)c2)c2ccccc2C(=O)O)C=C1I, which Potency is on record?
**A.** Its Potency is 12.8 µM (active).

**Q.** How did the Potency turn out when OCCCBr was run?
**A.** The Potency was “inactive”.

**Q.** For O=C(Oc1ccc([N+](=O)[O-])cc1)N1CCC(C(O)(c2ccc3c(c2)OCO3)c2ccc3c(c2)OCO3)CC1, which Potency is on record?
**A.** The Potency was “inactive”.

**Q.** Which Potency does the source give for c1ccc2sc(C3(N4CCCCC4)CCCCC3)cc2c1 here?
**A.** Its Potency is “inactive”.

**Q.** With CC[C@H]1C=CC=CC[C@@H](C)[C@H](O)[C@@](C)(O)C(=O)[C@@H](C)[C@H](O)[C@@H](C)C(=O)[C@@H](C)[C@H](O)[C@@H](C)C=CC(=O)O[C@@H]2[C@@H](C)[C@H](CC1)O[C@]1(CC[C@H](C)[C@H](C[C@@H](C)O)O1)[C@H]2C as the molecule, how does the Potency read?
**A.** The Potency was “inactive”.

**Q.** Which Potency does the source give for C[C@]12CCC(=O)C(O)=C1CC[C@@H]1[C@H]3CCC(=O)[C@@]3(C)CC[C@@H]12 here?
**A.** The Potency was “inactive”.

**Q.** CCN(CC)C(=O)c1ccc(C2=CC3(CCNCC3)Oc3cccc(O)c32)cc1 was tested. Which Potency did it give?
**A.** The Potency was “inactive”.

**Q.** For Cc1c(C(=O)c2cccc3ccccc23)c2cccc3c2n1[C@H](CN1CCOCC1)CO3, which Potency is on record?
**A.** Its Potency is “inactive”.

**Q.** Which Potency does the source give for NC1CCc2cc(O)c(O)cc2C1 (stereo not given) here?
**A.** The Potency was “inactive”.

**Q.** For CN1CCN(c2ccc([N+](=O)[O-])c3no[n+]([O-])c23)CC1, which Potency is on record?
**A.** Its Potency is “inactive”.

**Q.** With O=C1CCCN1CC#CCN1CCCC1 as the molecule, how does the Potency read?
**A.** The Potency was “inactive”.

**Q.** With O=S(=O)(O)C(F)(F)C(F)(F)C(F)(F)C(F)(F)F as the molecule, how does the Potency read?
**A.** Its Potency is “inactive”.

**Q.** How did the Potency turn out when CC(=Cc1csc(C)n1)[C@@H]1C[C@H]2O[C@@H]2CCC[C@H](C)[C@@H](O)[C@@H](C)C(=O)C(C)(C)[C@@H](O)CC(=O)O1 was run?
**A.** The Potency was “inactive”.

**Q.** How did the Potency turn out when C[C@@H]1O[C@@H](O[C@@H]2C=C3CC[C@@H]4[C@@H](CC[C@]5(C)[C@H](c6ccc(=O)oc6)CC[C@@]45O)[C@@]3(C)CC2)[C@H](O)[C@H](O)[C@H]1O was run?
**A.** The Potency was “inactive”.

**Q.** How did the Potency turn out when C[C@]12CC[C@H]3[C@@H](CCC4=CC(=O)CC[C@@]43C)[C@H]1CC[C@H]2O was run?
**A.** Its Potency is “inactive”.

**Q.** For C=CC(=O)NCNC(=O)C=C, which Potency is on record?
**A.** Its Potency is “inactive”.

**Q.** Cc1nc(-c2ccc(-c3ccc(C(=O)N4CCc5cc6c(cc54)C4(CCN(C)CC4)CO6)cc3)c(C)c2)no1 was tested. Which Potency did it give?
**A.** The Potency was “inactive”.

**Q.** How did the Potency turn out when CN[C@@H](C)[C@H](O)c1ccccc1 was run?
**A.** The Potency was “inactive”.

**Q.** CCC(=O)O[C@@H]1C=C2CCC3C(CCC4(C)C3CC[C@@H]4OC(=O)CC)C2CC1 (stereo not given in full) was tested. Which Potency did it give?
**A.** Its Potency is “inactive”.

**Q.** CC(C)[C@]12O[C@H]1[C@@H]1O[C@]13[C@]1(O[C@H]1C[C@H]1C4=C(CC[C@@]13C)C(=O)OC4)[C@@H]2O was tested. Which Potency did it give?
**A.** The Potency was “inactive”.

**Q.** How did the Potency turn out when CC[C@@]1(O)C(=O)OCc2c1cc1n(c2=O)Cc2cc3ccccc3nc2-1 was run?
**A.** The Potency was 2.12 µM (active).

**Q.** For NC1=NC(=O)N2CC12 (stereo not given), which Potency is on record?
**A.** Its Potency is “inactive”.

**Q.** How did the Potency turn out when CC[C@@H](C(N)=O)N1CCCC1=O was run?
**A.** The Potency was “inactive”.

**Q.** For CC(Cc1ccc(O)cc1)NCC(O)c1cc(O)cc(O)c1 (stereo not given), which Potency is on record?
**A.** The Potency was “inactive”.

**Q.** For Cc1ccccc1-n1c(Cn2ncc3c(N)ncnc32)nc2cccc(C)c2c1=O, which Potency is on record?
**A.** The Potency was “inactive”.

**Q.** For O=C(O)c1cc(Oc2ccc(C(F)(F)F)cc2Cl)ccc1[N+](=O)[O-], which Potency is on record?
**A.** Its Potency is “inactive”.

**Q.** How did the Potency turn out when O=[N+]([O-])c1c(Cl)c(Cl)cc(Cl)c1Cl was run?
**A.** The Potency was “inactive”.

**Q.** How did the Potency turn out when O=C(O)CCCOc1ccc(Cl)cc1Cl was run?
**A.** Its Potency is “inactive”.

**Q.** With c1ccc2c(CN3CCNCC3)cccc2c1 as the molecule, how does the Potency read?
**A.** The Potency was “inactive”.

**Q.** Which Potency does the source give for CC(=O)OCC1=C(C(=O)O)N2C(=O)[C@@H](N)[C@@H]2SC1 here?
**A.** Its Potency is “inactive”.
